Hits are enriched below; roughly 21% of the tested compounds scored in any of these assays.
Pf growth 96h: P. falciparum growth inhibition at 96 hour, primary screen for plastid delayed-death inhibitors. P. falciparum luciferase reporter growth, 96 h. Potency, µM (doses to about 28.7 µM), most hits filed as inhibitors. 320,000 tested, 6.9% active. AID 504834
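Plates of compound plus infected erythrocytes (2% hematocrit, 0.05% parasitemia final) incubate 96 hours, 37 C, 5% CO2. Detection reagent added; reduced luminescence from the parasites' luciferase reporter flags inhibition.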
HCV inh: blocks hepatitis C virus; Potency, µM (highest dose often 41.8 µM), hits mostly inhibitors; AID 651820; Huh7.5.1 HCVcc-Cre infection, luciferase reporter, 44 h; 340,000 tested, 3.4% active
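Cells seeded at 1,000/well and cultured 4 h, then compounds added followed by HCVcc-Cre virus (~0.5 moi). After 44 h further culture, luciferase substrate was added, plates held 15 min at room temperature, and luminescence read for 15 sec.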
Pf growth 48h: inhibits P. falciparum growth in the first generation, 48 h; P. falciparum luciferase growth in erythrocytes, 48 h; Potency, µM (highest dose often 28.7 µM), hits mostly inhibitors; 310,000 tested, 5.9% active; AID 504832
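Luciferase-expressing P. falciparum in infected erythrocytes (2% hematocrit, 0.1% parasitemia final) in RPMI 1640/0.5% Albumax were exposed to compound for 48 hours at 37 C, 5% CO2; growth read as luminescence.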
HCMV antiviral: inhibitors of human cytomegalovirus | HFF cells, HCMV-luciferase reporter, 72 h; active compounds read low | activity change, negative = inhibition, % at 57.5 µM | 410,000 tested, 4.5% active; in the data active = activity change below about -60%; inconclusive = no clear call, values can overlap the other calls; inactive = above about -39%
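Steps: HFFs plated, 16 h 37C; compounds added; HCMV-luciferase added to MOI 1 PFU/cell; 72 h 37C; OneGlo reagent, 5 min room temperature; luminescence read, normalized to controls.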
CHX counter: counter-screen hit for Shiga toxin inhibitors, cycloheximide. max response, %. cell reporter, cycloheximide protein synthesis inhibition counterscreen. 300,000 tested, 12% active; in the data active = max response mostly above about 13%, no sharp cut-off; inactive = mostly below about 14%; also: read at 38.3 µM for the half of the compounds with a filed dose
Shiga toxin inh: blocks Shiga toxin action in Vero cells. Vero cells, Shiga toxin protein synthesis inhibition reporter. inhibition, % at 38.7 µM. 290,000 tested, 9.2% active. AID 2315; in the data active = inhibition mostly above about 28%, no sharp cut-off; inactive = mostly below about 43%
Hits are given with their value; – = inactive; ? = inconclusive; · = no result shown; [ ] = another dose, or the depositor's remark. Unless noted, calls follow the shape of the dose curve; as a rule, active = well fitted inhibition curve with a large enough effect; inconclusive = small, poorly fitted or top-dose-only effect, or another doubt; inactive = no such curve, though single readings can be large or run the other way.

SMILES | Pf growth 96h | HCV inh | Pf growth 48h | HCMV antiviral | CHX counter | Shiga toxin inh
COc1ccc(S(=O)(=O)N2CCOCC2)cc1NC(=O)CCCOc1ccc(Cl)cc1C | ? | ? | ? | – | · | ·
C/C(C=O)=C/c1ccccc1 | – | – | – | – | · | ·
COc1ccc([N+](=O)[O-])cc1NCc1cccnc1 | – | 7.94µM | – | – | – | –
CC(=O)Nc1ccc(S(=O)(=O)N(C)CC(=O)OCC(=O)c2ccc3c(c2)NC(=O)CO3)cc1 | – | – | – | – | · | ·
COc1ccc(/C=C2/C(=O)ON=C2C)cc1Br | – | ? | – | – | – | –
O=C(Nc1ccc(O)cc1)c1cc2ccccc2c(=O)s1 | – | ? | – | -71 | 56 | 113
CC1(C)OC2OC(C3COC(=O)O3)C(OC(=O)c3ccccc3)C2O1 (centres undefined) | · | – | · | – | · | ·
Cc1nonc1OCC(C)(COc1nonc1C)NC(=O)c1ccc(Cl)cc1 | 4.7µM | – | 8.3µM | – | – | –
Cc1nc2c(-c3ccc(F)cc3)cnn2c(N)c1-c1ccc(F)cc1 | ? | ? | – | -76 | 61 | 93
O=C(COc1ccc(Cl)cc1)NCC(c1cccs1)S(=O)(=O)c1ccc(F)cc1 (centres undefined) | · | · | · | – | · | ·
CC(=O)Nc1ccc(S(=O)(=O)NCCC(=O)OCc2csc(CC(=O)Nc3ccccc3C)n2)cc1 | ? | – | 12µM | – | · | ·
Cc1ccc(NC(=O)c2ccc3c(O)c(S(=O)(=O)c4ccc(Cl)cc4)c(=O)[nH]c3c2)cc1 | · | · | · | – | · | ·
CSc1cccc(CN2CCN(Cc3ccccc3)C(CCO)C2)c1 (centres undefined) | – | – | – | – | – | –
CN(C)C(=O)[C@@H]1C[C@H]1[C@@H](NC(=O)OCc1ccccc1)c1ccccc1 | – | –[8.37 µM] | – | – | – | –
CCCCCCCCCCCCCCCC(=O)O | – | · | – | · | · | ·
CCOc1ccc(N2CC(C(=O)Nc3cccc(S(=O)(=O)N4CCCC4)c3)CC2=O)cc1 (centres undefined) | ? | 10µM | ? | – | · | ·
CCC(CC)C(=O)c1c[nH]c(C(=O)N2CCN(c3ccc(OC)cc3)CC2)c1 | – | – | ? | ? | – | –
Cc1ccc(OCc2nc(-c3ccc(C(=O)N4CCN(c5ccc(Cl)cc5)CC4)cc3)oc2C)cc1 | · | · | · | – | · | ·
Cc1ccc2[nH]c(=O)c(C(c3nnnn3C(C)(C)C)N(Cc3ccco3)CC3CCCO3)cc2c1 (centres undefined) | ? | – | 6.6µM | – | – | –
O/N=C/c1ccc(-c2cc(Cl)ccc2Cl)o1 | – | ? | – | -62 | – | –
COc1ccc(-c2n[nH]c3c2C(c2ccc(OC)c(OC)c2)N(c2ccccc2)C3=O)cc1 (centres undefined) | 0.117µM | – | · | – | – | –
O=C(OCC(=O)N1CCN(C(=O)c2ccco2)CC1)c1ccccc1O | – | – | · | – | – | 32
O=C(Nc1ccc2cn[nH]c2c1)c1ccc(Cl)c(S(=O)(=O)N2CCOCC2)c1 | ? | – | ? | – | 45 | –
Cc1ccc(-c2csc(N3CCN(c4cc5c(cc4Cl)nc(C(C)N)n5CCCO)CC3)n2)cc1 (centres undefined) | ? | ? | – | – | – | –
Cc1nc2c(-c3ccc(F)cc3)c(C)nn2c(N2CCOCC2)c1C | – | – | ? | – | – | –
SMILES | Pf growth 96h | HCV inh | Pf growth 48h | HCMV antiviral | CHX counter | Shiga toxin inh
COc1ccc(-c2noc(CCC(=O)NCCCN3CCN(c4ccc(F)cc4)CC3)n2)cc1 | ? | 22µM | ? | -64 | – | –
CC(C)c1ccc(NC2CCCN(C(=O)c3cscn3)C2)cc1 (centres undefined) | ? | – | – | – | – | –
CC(C)NC(=O)c1ccc(-n2c(-c3ccccc3)cc3c2CCCC3)cc1 | · | · | · | -67.9 | · | ·
CC(=O)Oc1ccc(C(=O)Nc2cccnc2)cc1 | – | – | – | – | – | –
CC(=O)c1ccc(N2CCN(C(=O)C3CCCN3S(=O)(=O)c3cccc4nsnc34)CC2)cc1 (centres undefined) | 13µM | – | ? | – | – | –
OC1(C#Cc2c(-c3ccsc3)sc3ccccc23)CCCCC1 | · | · | · | – | · | ·
COCCCNC(=O)C1CC(=O)N(C2CCCC2)C1 (centres undefined) | 10.4µM | – | – | – | – | –
COc1cccc(NC(=O)c2ccc(NCCCN3CC(C)CC(C)C3)c([N+](=O)[O-])c2)c1 (centres undefined) | 3.7µM | 7.9µM | ? | – | – | –
Cc1ccc(N=Cc2c(O)n(-c3cc(Cl)ccc3N3CCOCC3)c(=O)c3ccccc23)cc1C | · | ? | 2.62µM | ? | – | –
CC1(C)Cc2c(sc(NC(=O)C(C)(C)C)c2C#N)C(C)(C)N1 | 3.3µM | – | ? | – | – | –
O=C(Nc1ccc(Cl)cn1)Nc1ccccc1F | – | ? | – | – | – | 52.6
COc1cccc2cc(C(=O)N3CCN(c4ncccn4)CC3)c(=O)oc12 | · | – | – | – | 14 | –
CCOC(=O)Cc1c(C)nc2c(C#N)c[nH]n2c1=O | – | · | – | – | – | –
N/C(=N\OC(=O)CCn1cccc(C(F)(F)F)c1=O)c1ccc(Cl)cc1 | – | – | – | – | – | –
CCCCN(C)C(=O)CCCCn1c(=O)[nH]c2cc(OCC)c(OCC)cc2c1=O | ? | – | 10µM | – | – | –
COc1ccc2c(c1)C(=O)N(c1ccccc1C)C(=O)C2(C)C | – | – | – | – | – | –
COc1ccc(C(=O)Nc2ccc(-n3nncc3-c3ccc(OC)c(OC)c3)cc2)cc1 | · | · | · | – | · | ·
CCC(=O)N1CCc2cc(Br)cc(S(=O)(=O)CCC(=O)N3CCN(c4ccccc4F)CC3)c21 | · | · | · | – | · | ·
O=C(Nc1ccncc1)c1ccc(-c2ccccc2)cc1 | ? | 10µM | – | -77 | 36 | 121
Cc1ccc(CNC(=O)CN2N=C(c3ccc(C)cc3)CCC2=O)cc1 | · | · | · | – | · | ·
COc1ccc(C(=O)O)cc1S(=O)(=O)Nc1ccc(C)cc1 | – | – | – | – | – | –
COc1cc(C2C(=O)N(C3CCCCC3)CC(=O)N2CCc2ccccc2)ccc1OC(C)C (centres undefined) | · | · | · | – | · | ·
COc1ccc(N=C(C)c2c(O)n(C3CCCCC3)c(=O)[nH]c2=O)c(OC)c1 | – | – | – | – | – | –
CSc1nc(C)c2c(n1)N(c1cccc(C)c1)CC2 | ? | 10µM | – | – | – | –
CCc1ccc(CNC(=O)c2ccc3c(Cl)c4c(nc3c2)CCCC4)cc1 | · | · | · | – | · | ·
SMILES | Pf growth 96h | HCV inh | Pf growth 48h | HCMV antiviral | CHX counter | Shiga toxin inh
COc1ccc2c(c1)cc(CNc1ccc(OC)c(OC)c1)c(=O)n2CC(=O)Nc1ccccc1C | · | · | · | – | · | ·
CCOC(=O)N1CCC(NC(=O)c2ccc3c(c2)N(C)C(=O)/C(=C/c2cccc(OC)c2)S3)CC1 | – | 3.16µM | ? | – | – | –
O=C(CCSc1ccc(Cl)cc1)N1CCOCC1 | – | – | – | – | 29.0 | 53.0
CC(NCC1COc2ccccc2O1)C1COc2ccccc2O1 (centres undefined) | – | – | – | – | – | –
CCc1cccc(CC)c1NC(=O)c1ccccc1 | ? | – | – | – | – | –
CCCCOc1ncnc2c1[nH]c1ccc(OCC)cc12 | – | – | – | – | – | –
